Reference: PubChem BioAssay (EPA / NIEHS)
Calls of active or inactive are those of the source. How the source made its calls: active means hit-call score of the fitted dose curve at least 0.9, where 1 is the maximum; inactive means score below 0.9.

assay: ATG_AP_1_CIS: Attagene CIS-FACTORIAL HepG2 Assay for human Activator Protein 1 (AP-1) (AID 2282931); conditions: HepG2 Attagene cis-factorial AP-1 reporter mRNA; actives raise or lower the signal
How it was run: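 Bidirectional concentration-response fitting against DMSO controls. Underlying signal: reporter mRNA from cis-promoter constructs in transiently transfected HepG2, measured after 24 h by RT-PCR and capillary electrophoresis.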

Structure (SMILES) | outcome | AC50
Cc1[nH]cnc1C[C@H]1CCc2c(C)c3ccccc3n2C1=O | inactive | 
CC(C)CCCCCCCOC(=O)CCCCC(=O)OCCCCCCCC(C)C | inactive | 
O=P(OC(CCl)CCl)(OC(CCl)CCl)OC(CCl)CCl | inactive | 
CN(C)c1ccc(Cc2ccc(N(C)C)cc2)cc1 |  | 65 µM (active)
CC(C)=CCCC(C)=CC=O |  | 137 µM (active)
COC(=O)c1ccccc1O | inactive | 
O=C1CCC(N2C(=O)c3ccccc3C2=O)C(=O)N1 (stereo not drawn) | inactive | 
CC(C)CC(C)(O)C#CC(C)(O)CC(C)C (stereo not drawn) | inactive | 
CCC(C)(C)C(=O)O[C@H]1C[C@@H](C)C=C2C=C[C@H](C)[C@H](CC[C@@H]3C[C@@H](O)CC(=O)O3)[C@H]21 | inactive | 
CC(C)(O)c1coc(S(=O)(=O)NC(=O)Nc2c3c(cc4c2CCC4)CCC3)c1 | inactive | 
O=C(OC[C@H]1O[C@@H](OC(=O)c2cc(O)c(O)c(OC(=O)c3cc(O)c(O)c(O)c3)c2)[C@H](OC(=O)c2cc(O)c(O)c(OC(=O)c3cc(O)c(O)c(O)c3)c2)[C@@H](OC(=O)c2cc(O)c(O)c(OC(=O)c3cc(O)c(O)c(O)c3)c2)[C@@H]1OC(=O)c1cc(O)c(O)c(OC(=O)c2cc(O)c(O)c(O)c2)c1)c1cc(O)c(O)c(OC(=O)c2cc(O)c(O)c(O)c2)c1 | inactive | 
Cn1cnc([N+](=O)[O-])c1Sc1ncnc2nc[nH]c12 |  | 28.1 µM (active)
O=C(O)CC(O)C(=O)O (stereo not drawn) | inactive | 
CC[C@H](C)C(=O)O[C@H]1C[C@@H](C)C=C2C=C[C@H](C)[C@H](CC[C@@H]3C[C@@H](O)CC(=O)O3)[C@H]21 | inactive | 
O=c1n(CC2CO2)c(=O)n(CC2CO2)c(=O)n1CC1CO1 (stereo not drawn) |  | 4.4 µM (active)
COCCOc1cc2cc(C(=O)NC3CCN(C(C)C)CC3)n(CC(=O)Nc3ccc(Cl)cn3)c2cn1 | inactive | 
CC(C)=CCC/C(C)=C/CO | inactive | 
CCOC(=O)CC(CC(=O)OCC)(OC(C)=O)C(=O)OCC | inactive | 
Cc1ccc(C)c(O)c1 | inactive | 
CCCCCCCCCCCCCCCO | inactive | 
CC[C@H]1OC(=O)[C@H](C)[C@@H](O[C@H]2C[C@@](C)(OC)[C@@H](O)[C@H](C)O2)[C@H](C)[C@@H](O[C@@H]2O[C@H](C)C[C@H](N(C)C)[C@H]2O)[C@](C)(O)C[C@@H](C)C(=O)[C@H](C)[C@@H](O)[C@]1(C)O | inactive | 
CC(C)CCO | inactive | 
CC(C)CCCCCCOC(=O)c1ccc(C(=O)OCCCCCCC(C)C)c(C(=O)OCCCCCCC(C)C)c1 | inactive | 
Cc1c(-c2cccnc2)c2ccccc2n1CCCCC(=O)O | inactive | 
CCCCC(CC)COC(=O)c1ccc(C(=O)OCC(CC)CCCC)cc1 (stereo not drawn) | inactive | 
CCCCCCCCO | inactive | 
O=C(O)CCN(C1(C(=O)NO)CCCC1)S(=O)(=O)c1ccc(Oc2ccc(F)cc2)cc1 | inactive | 
COc1cccc(-c2ccc(/C=C\CN3CCCCCC3)cc2Cl)c1 |  | 16.2 µM (active)
CC(C)=CCC/C(C)=C\CO | inactive | 

assay: ATG_AP_2_CIS: Attagene CIS-FACTORIAL HepG2 Assay for human Activator Protein 2 (AP-2) (AID 2282932); conditions: HepG2 AP-2 cis-reporter, Attagene transcription factor profiling; actives raise or lower the signal
How it was run: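 Liver-derived HepG2 line, cis-reporter system measuring endogenous factors; 24 h dosing; reporter mRNA detected by fluorescent RT-PCR and capillary electrophoresis.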

Structure (SMILES) | outcome
Cc1[nH]cnc1C[C@H]1CCc2c(C)c3ccccc3n2C1=O | inactive
CC(C)CCCCCCCOC(=O)CCCCC(=O)OCCCCCCCC(C)C | inactive
O=P(OC(CCl)CCl)(OC(CCl)CCl)OC(CCl)CCl | inactive
CN(C)c1ccc(Cc2ccc(N(C)C)cc2)cc1 | inactive
CC(C)=CCCC(C)=CC=O | inactive
COC(=O)c1ccccc1O | inactive
O=C1CCC(N2C(=O)c3ccccc3C2=O)C(=O)N1 (stereo not drawn) | inactive
CC(C)CC(C)(O)C#CC(C)(O)CC(C)C (stereo not drawn) | inactive
CCC(C)(C)C(=O)O[C@H]1C[C@@H](C)C=C2C=C[C@H](C)[C@H](CC[C@@H]3C[C@@H](O)CC(=O)O3)[C@H]21 | inactive
CC(C)(O)c1coc(S(=O)(=O)NC(=O)Nc2c3c(cc4c2CCC4)CCC3)c1 | inactive
O=C(OC[C@H]1O[C@@H](OC(=O)c2cc(O)c(O)c(OC(=O)c3cc(O)c(O)c(O)c3)c2)[C@H](OC(=O)c2cc(O)c(O)c(OC(=O)c3cc(O)c(O)c(O)c3)c2)[C@@H](OC(=O)c2cc(O)c(O)c(OC(=O)c3cc(O)c(O)c(O)c3)c2)[C@@H]1OC(=O)c1cc(O)c(O)c(OC(=O)c2cc(O)c(O)c(O)c2)c1)c1cc(O)c(O)c(OC(=O)c2cc(O)c(O)c(O)c2)c1 | inactive
Cn1cnc([N+](=O)[O-])c1Sc1ncnc2nc[nH]c12 | inactive
O=C(O)CC(O)C(=O)O (stereo not drawn) | inactive
CC[C@H](C)C(=O)O[C@H]1C[C@@H](C)C=C2C=C[C@H](C)[C@H](CC[C@@H]3C[C@@H](O)CC(=O)O3)[C@H]21 | inactive
O=c1n(CC2CO2)c(=O)n(CC2CO2)c(=O)n1CC1CO1 (stereo not drawn) | inactive
COCCOc1cc2cc(C(=O)NC3CCN(C(C)C)CC3)n(CC(=O)Nc3ccc(Cl)cn3)c2cn1 | inactive
CC(C)=CCC/C(C)=C/CO | inactive
CCOC(=O)CC(CC(=O)OCC)(OC(C)=O)C(=O)OCC | inactive
Cc1ccc(C)c(O)c1 | inactive
CCCCCCCCCCCCCCCO | inactive
CC[C@H]1OC(=O)[C@H](C)[C@@H](O[C@H]2C[C@@](C)(OC)[C@@H](O)[C@H](C)O2)[C@H](C)[C@@H](O[C@@H]2O[C@H](C)C[C@H](N(C)C)[C@H]2O)[C@](C)(O)C[C@@H](C)C(=O)[C@H](C)[C@@H](O)[C@]1(C)O | inactive
CC(C)CCO | inactive
CC(C)CCCCCCOC(=O)c1ccc(C(=O)OCCCCCCC(C)C)c(C(=O)OCCCCCCC(C)C)c1 | inactive
Cc1c(-c2cccnc2)c2ccccc2n1CCCCC(=O)O | inactive
CCCCC(CC)COC(=O)c1ccc(C(=O)OCC(CC)CCCC)cc1 (stereo not drawn) | inactive
CCCCCCCCO | inactive
O=C(O)CCN(C1(C(=O)NO)CCCC1)S(=O)(=O)c1ccc(Oc2ccc(F)cc2)cc1 | inactive
COc1cccc(-c2ccc(/C=C\CN3CCCCCC3)cc2Cl)c1 | inactive
CC(C)=CCC/C(C)=C\CO | inactive
